CYP2C9 inhib: blockers of cytochrome P450 2C9 activity – biochemical, luminescence, ADME assay, primary screen. P11712. CYP2C9 Supersomes, luciferin-H conversion. inhibition, % at 5 µM. actives 20% (n = 96,000);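 active = blocking of liver enzyme CYP2C9 beyond about 50% at 5 µM, limit read from the data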
CYP2C9 act: human CYP2C9 activators, primary screen, biochemical, luminescence; recombinant CYP2C9, luciferin-H conversion; stronger effect = higher value; factor 1 = untreated enzyme, 0 = blocked; activation factor at 5 µM; Cytochrome P450 2C9 (Homo sapiens), P11712; actives 1.4% (n = 96,000); AID 1024, 2008;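 active = activation factor of 2 or more for CYP2C9 at a 5 µM dose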;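 also: 0 = sulfaphenazole-blocked wells and 1 = vehicle-only wells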
Pyk2 oligo antag: antagonists of Pyk2 self-association, primary screen, Q293 cells, FERM NanoBiT luminescence, HTS | actives 0.83% (n = 99,000) | stronger effect = lower value | AID 1347419, 2020 | z-score (the deposit names both 25 µM and 10 µM);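 active = Z-score of -3 or lower, scaled per plate to the spread of control and sample wells; inactive = z-score above -3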;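 also: negative z-score means lost luminescence so less FERM oligomerization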
CYP2C19 inhib: blockers of cytochrome P450 2C19 activity – biochemical, luminescence, ADME assay, primary screen; AID 778, 2007; actives 21% (n = 96,000); inhibition, % at 5 µM; CYP2C19 Supersomes, luciferin-H EGE luminescence, 30 min; P33261;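 active = CYP2C19 inhibition above a set limit at 5 µM in the primary screen, cut at about 50% in these data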;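 also: plate controls were negative control wells for no effect and 2.5 mM tranylcypromine positive control for full effect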
Target sequence (P33261 whole entry, looked up): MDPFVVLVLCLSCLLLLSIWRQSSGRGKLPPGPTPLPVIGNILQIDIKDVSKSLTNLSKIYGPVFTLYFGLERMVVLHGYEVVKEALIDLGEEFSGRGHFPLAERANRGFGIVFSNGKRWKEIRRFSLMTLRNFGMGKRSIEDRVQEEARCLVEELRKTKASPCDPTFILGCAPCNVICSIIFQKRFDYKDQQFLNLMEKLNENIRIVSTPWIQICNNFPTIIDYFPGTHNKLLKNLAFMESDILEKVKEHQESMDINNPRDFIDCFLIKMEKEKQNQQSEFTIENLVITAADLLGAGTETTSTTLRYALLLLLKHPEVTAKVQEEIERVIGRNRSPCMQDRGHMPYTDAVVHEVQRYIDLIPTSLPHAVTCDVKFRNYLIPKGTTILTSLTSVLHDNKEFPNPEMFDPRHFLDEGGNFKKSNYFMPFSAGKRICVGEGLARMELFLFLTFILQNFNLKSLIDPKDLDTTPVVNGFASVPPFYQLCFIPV
Cav3 T inh: Cav3.2 calcium influx blockers – cell-based, Fluo-4 calcium fluorescence, FDSS, MLSMR library, primary screen; Voltage-dependent T-type calcium channel subunit alpha-1H (Homo sapiens), O95180; actives 4% (n = 100,000); Cav3.2-expressing cells; stronger effect = lower value; B-score at 10 µM;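 active = single-dose well whose peak fluorescence ratio is a statistical outlier from its plate by either plate-standardised score or position-corrected B-score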
CYP2C19 act: human CYP2C19 activators, primary screen, biochemical, luminescence. Cytochrome P450 2C19 (Homo sapiens), P33261. recombinant CYP2C19, luciferin-H EGE luminescence; stronger effect = higher value; 0 = fully inhibited enzyme, 1 = untreated enzyme. activation factor at 5 µM. 96,000 tested, under 10 active;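 active = activation factor of at least 2 at 5 µM in the primary screen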;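 also: 0 = wells with 2.5 mM tranylcypromine and 1 = vehicle-only wells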
Starred values were filed as active, the others as inactive; nt = no result given. Rows were chosen to be rich in hits. Some 27% of all compounds tested hit in one or more screens of this group.

SMILES | CYP2C9 inhib | CYP2C9 act | Pyk2 oligo antag | CYP2C19 inhib | Cav3 T inh | CYP2C19 act
CN1CCOc2cc(S(=O)(=O)Nc3ccc(F)cc3)ccc21 | 60* | 0.4 | -0.37 | 87* | 0.59 | 0.1
CCOC(=O)CCS(=O)(=O)c1ccc(-c2ccc(S(=O)(=O)CCC(=O)OCC)cc2)cc1 | -4 | 1 | 0.09 | -20 | -0.013 | 1.2
CC(O)[C@H]1CNC(=O)C(=O)N1CC(C)(C)C (stereo partly specified) | nt | nt | nt | nt | 1.2 | nt
CCCCNC(=O)c1onc(CSc2cccc(C)c2)c1C(=O)O | 76* | 0.2 | nt | 10 | -0.25 | 0.9
O=C(Nc1ccccc1-c1nnn(CC(=O)N2CCCc3ccccc32)n1)c1ccc(Cl)cc1 | nt | nt | -0.53 | nt | -3.1 | nt
O=C(COC(=O)Cc1cccs1)Nc1ccc(F)c(F)c1F | 25 | 0.8 | 0.55 | 75* | 0.45 | 0.3
CS(=O)c1ccccc1COC(=O)Nc1cccc(Cl)c1 (stereo unspecified) | -21 | 1.2 | -0.25 | 40 | -0.34 | 0.6
Cc1ccc(NC(=O)c2cc(C)nn2-c2ccccc2)cc1 | 29 | 0.7 | nt | 60* | 0.0074 | 0.4
Clc1ccccc1C(c1nnnn1Cc1ccco1)N1CCN(Cc2ccco2)CC1 (stereo unspecified) | 17 | 0.8 | 0.5 | 96* | 0.32 | 0
COc1cccc(CN2C(=O)CCC2(C)C(=O)NC2CCCC2)c1 (stereo unspecified) | -79 | 1.8 | 0.79 | 20 | -0.73 | 0.8
COc1ccc(-c2nnc(SCc3ccccc3F)o2)cc1 | 5 | 0.9 | -1.4 | 30 | -0.3 | 0.7
CCCCN(CCCC)S(=O)(=O)c1ccc(C(=O)Nc2nnc(CSC)o2)cc1 | 5 | 0.9 | -1.8 | -11 | -3.1* | 1.1
CCc1nnc(NC(=O)C2CCN(c3cnccn3)CC2)s1 | 25 | 0.8 | 0.4 | 5 | -0.79 | 0.9
Nc1c(C(=O)Nc2ccc(Cl)cc2)oc2ccccc12 | 63* | 0.4 | nt | 54* | nt | 0.5
CCCCNC(=O)/C=C/c1ccc(OC)c(Br)c1 | -56 | 1.6 | -0.65 | 41 | -1.5 | 0.6
O=C(O)c1ccc(C(=O)c2ccc3c(c2)C(=O)N(Cc2ccco2)C3=O)cc1 | 44 | 0.6 | -0.21 | 10 | 1.4 | 0.9
CC(Sc1nnc(-c2ccc(Cl)cc2Cl)n1Cc1ccccc1)C(=O)Nc1nccs1 (stereo unspecified) | 54* | 0.5 | -1.8 | 43 | -8.2* | 0.6
c1ccc(CNc2ccc3ccccc3n2)nc1 | -13 | 1.1 | 1.8 | 75* | -0.41 | 0.2
COc1ccc(OC)c(NC(=O)c2ccc(NS(C)(=O)=O)cc2)c1 | -42 | 1.4 | 0.43 | 18 | 0.93 | 0.8
CCOC(=O)c1sc2nc(CC(=O)OC)nc(NCc3ccco3)c2c1C | 84* | 0.2 | -0.44 | 61* | -0.62 | 0.4
CCC(C)NC(=O)c1ccc(COc2ccccc2Cl)cc1 (stereo unspecified) | 7 | 0.9 | -0.76 | 12 | -0.098 | 0.9
CC(C)N(C(=O)CN1C(=O)NC2(CCCCCC2)C1=O)C(C)C | -10 | 1.1 | 1.8 | -6 | 0.47 | 1.1
COC(=O)C(NC(C)=O)(Nc1nc2ccc(C)cc2s1)C(F)(F)F (stereo unspecified) | 78* | 0.2 | -0.46 | 75* | -0.52 | 0.3
CN(C)c1ccc(/C=C/c2cc[n+]([O-])cc2)cc1 | 54* | 0.5 | nt | 92* | nt | 0.1
CCOC(=O)N1CCN(C(=O)Nc2cccc(Cl)c2)CC1 | 18 | 0.8 | 0.2 | 61* | 0.42 | 0.4
SMILES | CYP2C9 inhib | CYP2C9 act | Pyk2 oligo antag | CYP2C19 inhib | Cav3 T inh | CYP2C19 act
CCOC(=O)c1c(NC(=O)COC)sc2c1CCCC2 | 58* | 0.4 | 0.25 | 16 | -0.4 | 0.8
CCCCC(=O)NC(c1cccc([N+](=O)[O-])c1)c1c(OC(C)=O)ccc2ccccc12 (stereo unspecified) | nt | nt | -4.3* | nt | -7.7* | nt
OC1O[C@H](c2ccc3c(c2)OCO3)[C@H]2CO[C@H](c3ccc4c(c3)OCO4)[C@@H]12 (stereo partly specified) | nt | nt | nt | nt | 0.0053 | nt
Cc1nn(C)cc1CNC(=O)c1cnn2c(C(F)F)cc(C3CC3)nc12 | 46 | 0.5 | -0.03 | 34 | nt | 0.7
CCOc1ccc(-c2nc(S(=O)(=O)c3ccccc3)c(NCc3cccnc3)o2)cc1 | 24 | 0.8 | -3.3* | 41 | nt | 0.6
O=C(OCCCCN1C(=O)c2ccccc2C1=O)c1ccc(Br)o1 | 55* | 0.4 | 3.6 | 49 | -2.9 | 0.5
CCCn1c(SCC(=O)Nc2sc(C)c(C)c2C(=O)OC)nc2c1c(=O)n(C)c(=O)n2C | 12 | 0.9 | nt | 16 | nt | 0.8
CC1CC(C)CN(CCCNC(=O)Cc2c(C(=O)O)n(C)c3ccccc23)C1 (stereo unspecified) | 5 | 0.9 | 0.26 | -1 | 0.12 | 1
CC(=O)Nc1ccccc1OCC(=O)c1cc(C)n(Cc2cccs2)c1C | 32 | 0.7 | 2.2 | 80* | -3.8 | 0.2
CC(N1CCOC1=O)S(=O)(=O)c1ccccc1 (stereo unspecified) | -1 | 1 | 0.74 | -2 | -0.59 | 1
CCn1c(=O)c2c3c(sc2n(C)c1=O)CCC3 | 2 | 1 | 0.93 | 1 | 1.3 | 1
O=C(CCCc1c[nH]c2ccccc12)N1CCOCC1 | -28 | 1.3 | 0.99 | 67* | 0.52 | 0.3
COc1ccccc1-c1noc(-c2ccccc2C(=O)N2CCOCC2)n1 | 42 | 0.6 | 1.5 | 21 | 0.89 | 0.8
CCN(CC)C(=O)c1oc2ccc(S(=O)(=O)N3CCCCCC3)cc2c1C | 28 | 0.7 | -0.56 | 51* | -3.5 | 0.5
Cc1ccc(C)n1CCN1CCN(C(=O)c2ccco2)CC1 | 1 | 1 | -0.19 | 4 | 0.14 | 1
Cc1ccc(S(=O)(=O)/C(C#N)=C/c2c(N3CCN(C)CC3)nc3c(C)cccn3c2=O)cc1 | 85* | 0.2 | -0.88 | 9 | 0.63 | 0.9
CCn1c(SCC(=O)NCCOC)nc2sc3c(c2c1=O)CCCC3 | 80* | 0.2 | 0.41 | 49 | -0.29 | 0.5
COCCCN(C(=O)c1ccco1)c1nc(-c2cc(OC)ccc2OC)cs1 | 76* | 0.2 | -1.9 | 50 | 0.92 | 0.5
Cc1cc(C(F)F)n2ncc(C(=O)NCc3ccccc3)c2n1 | -10 | 1.1 | -0.08 | 60* | -0.12 | 0.4
